Source: PubChem BioAssay
Sampled rows, rich in hits. Any-hit rate of the full collection: about 4.1%.
MEKK2mut PB1 HTS: signal of MEK5 binding to mutant human MEKK2 PB1 domain | bead flow cytometry, Alexa488-MEK5 binding to MEKK2 mutant | percent response, % at 10 µM | 290,000 tested, 0.35% active | AID 1530; in the data active = percent response above about 24%, passing the limit was not always enough
CHT block: human CHT choline transport inhibition; AID 488975; B-score at 10 µM; 310,000 tested, 0.86% active; Q9GZV3; CHT-expressing cells, membrane potential dye, choline response; active compounds read low;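 active = B-score over 3 SD under the library average, and starting fluorescence ratio not unusually high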;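 note: choline stimulus applied at its EC90 after an EC20 pre-addition; B-score computed on integrated fluorescence ratio after choline addition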
SUMO Mot1 rescue: SUMOylation pathway inhibition by Mot1-301 growth rescue; S. cerevisiae Mot1-301 growth rescue, ATP luminescence, 38.5C; percent above DMSO median, 100 means doubled; 320,000 tested, 1% active; growth rescue, % at 18.8 µM;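 active = every valid replicate shows activation above 250% relative to neutral control wells; inactive = the rest, any valid replicate at or below 250%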
CHT PAM: human CHT allosteric activation; CHT-expressing cells, membrane potential dye, choline EC20; active compounds read high; LV-AA mutant CHT in HEK293 cells; B-score at 10 µM; 310,000 tested, 0.49% active;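 active = initial fluorescence not abnormally high and integrated response B-score, plate-corrected, over 3 SD above library mean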
MEKK3 PB1 HTS: raises or lowers MEK5 binding to the human MEKK3 PB1 domain; Q99759; bead-based flow cytometry, Alexa488-MEK5 binding to MEKK3; actives lie on both sides; 0 = blocked by unlabeled MEK5, 100 = vehicle; binding response (% of control), % at 10 µM; 290,000 tested, 1.4% active;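 active = binding response more than 3 SD above or below the average of its plate-row segment, actives on both sides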;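 note: Alexa488 bead fluorescence after subtracting the streptavidin-only scavenger bead signal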
Target sequence (Q99759 whole entry, looked up, the tested form may be a part): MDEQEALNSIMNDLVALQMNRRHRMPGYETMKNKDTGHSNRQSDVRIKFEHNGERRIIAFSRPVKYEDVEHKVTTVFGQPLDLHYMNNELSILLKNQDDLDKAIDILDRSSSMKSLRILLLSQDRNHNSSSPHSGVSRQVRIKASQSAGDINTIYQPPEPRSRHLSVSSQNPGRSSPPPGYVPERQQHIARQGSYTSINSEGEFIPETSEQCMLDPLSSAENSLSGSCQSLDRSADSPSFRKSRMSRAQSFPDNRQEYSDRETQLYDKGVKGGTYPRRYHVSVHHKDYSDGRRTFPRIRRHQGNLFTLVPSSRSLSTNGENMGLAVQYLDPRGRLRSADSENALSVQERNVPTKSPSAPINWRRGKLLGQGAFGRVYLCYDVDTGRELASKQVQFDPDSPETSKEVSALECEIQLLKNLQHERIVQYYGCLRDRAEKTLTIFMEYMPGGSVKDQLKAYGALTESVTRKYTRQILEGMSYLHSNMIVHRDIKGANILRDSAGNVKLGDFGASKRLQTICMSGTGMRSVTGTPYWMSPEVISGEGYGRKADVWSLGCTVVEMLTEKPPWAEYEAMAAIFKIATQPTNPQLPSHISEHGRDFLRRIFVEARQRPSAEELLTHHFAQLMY
MEKK2wt PB1 HTS: raises or lowers MEK5 binding to wildtype human MEKK2 PB1 domain; bead flow cytometry, Alexa488-MEK5 binding to MEKK2 WT; actives lie on both sides; binding response (% of control), % at 10 µM; 290,000 tested, 1.1% active; AID 1531; in the data active = binding response below about 67% or above about 130%
MEKK2wt confirm: raises or lowers MEK5 binding to wildtype human MEKK2, retest | shares compounds with MEKK3 PB1 HTS | bead flow cytometry, Alexa488-MEK5 binding to MEKK2 WT; actives lie on both sides | binding response (% of control), % at 10 µM | 5,900 tested, 2.4% active | AID 1892; in the data active = binding response below about 16% or above about 210%; inactive = in between
MEKK2mut confirm: signal of MEK5 binding to mutant human MEKK2, retest; shares compounds with MEKK3 PB1 HTS; bead flow cytometry, Alexa488-MEK5 binding to MEKK2 mutant; percent response, % at 10 µM; 5,900 tested, 2% active; AID 1893; in the data active = percent response mostly above about 71%, no sharp cut-off; inactive = mostly below about 38%;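 note: higher means compound restores mutant binding toward wildtype level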
MEKK3 confirm: MEKK3-MEK5 PB1 inhibition, single concentration confirmation. bead flow cytometry, Alexa488-MEK5 binding to MEKK3; active compounds read low. 5,900 tested, 1.8% active. binding response (% of control), % at 10 µM. shares compounds with MEKK3 PB1 HTS. AID 1894;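 active = binding response below 72% of control, or above a set upper limit, though filed actives all read lower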;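 note: lower values mean stronger disruption of MEK5 binding to MEKK3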
Large screens that a line does not name were inactive (follow-up assays come after a bar, where shown); [ ] = another dose, or the depositor's remark.

CCOc1ccc(C(=O)NNC(=O)CCNC(=O)c2ccc(Br)cc2)cc1OC	none (no result: MEKK2mut PB1 HTS, CHT block, CHT PAM, MEKK3 PB1 HTS, MEKK2wt PB1 HTS)
Cc1cc(C(C)(C)C)cc(C)c1S(=O)(=O)N1CC(=O)Nc2ccccc21	none
CN1CCN(CCCNC(=O)c2ccc(/C=C3/Sc4ccccc4N(Cc4cccc(Cl)c4)C3=O)cc2)CC1	MEKK2mut PB1 HTS 65, MEKK2wt PB1 HTS 224 (no result: CHT block, SUMO Mot1 rescue, CHT PAM) | MEKK2wt confirm 209 | MEKK2mut confirm 73 | MEKK3 confirm inactive
CCOc1cc2c(cc1OCC)CN(CC(=O)Nc1ccccc1C(=O)NC1CC1)CC2	none (no result: MEKK2mut PB1 HTS, CHT block, CHT PAM, MEKK3 PB1 HTS, MEKK2wt PB1 HTS)
CCOC(=O)c1c(-c2ccccc2)csc1NC(=O)CSc1ccccc1	none
Cc1ccc2c(c1)N(C(C)C(=O)NCc1cccs1)C(=O)CO2 (stereo not drawn)	none
On1c(-c2ccccc2)nc2ncccc21	none
CCOc1ccc(C2N(c3cc(C)on3)C(=O)C3CCCN32)cc1OC (stereo not drawn)	MEKK3 PB1 HTS -1.0[inhibitor], MEKK2wt PB1 HTS -2.0[inhibitor] | MEKK2wt confirm inactive | MEKK2mut confirm inactive | MEKK3 confirm inactive
COc1ccc(CCC(C)NCCc2ccc(Cl)cc2Cl)cc1 (stereo not drawn)	MEKK2wt PB1 HTS 152 | MEKK2wt confirm inactive | MEKK2mut confirm inactive | MEKK3 confirm inactive
COc1ccc(-c2nc(CSCC(=O)NC3CCCc4ccccc43)c(C)o2)cc1OC (stereo not drawn)	none
COc1cc(CCCN2C(=S)NC[C@@H]2c2ccccc2)cc(OC)c1OC	MEKK3 PB1 HTS 80[inhibitor] | MEKK2wt confirm inactive | MEKK2mut confirm inactive | MEKK3 confirm inactive
CCC(=O)c1ccc(OCC(=O)N2CCN(c3ncccn3)CC2)cc1	none (no result: MEKK2mut PB1 HTS, MEKK3 PB1 HTS, MEKK2wt PB1 HTS)
CCOC(=O)N1CCN(C(=O)Cn2ncc3c2-c2ccccc2OC3)CC1	SUMO Mot1 rescue 357
COc1ccc(CNC(=O)CCS(=O)(=O)c2ccc3c(c2)CC(C)N3C(=O)C2CC2)cc1 (stereo not drawn)	none
Cc1ccccc1N(CC(=O)NC1CCCC1)C(=O)C1(C)CC(=O)N=C2C=CC(Cl)=CN21 (stereo not drawn)	none
Cc1ccc(C2=CC(=O)C[C@H](c3ccc4c(c3)OCO4)C2)cc1	none (no result: MEKK2mut PB1 HTS, CHT block, CHT PAM, MEKK3 PB1 HTS, MEKK2wt PB1 HTS)
CC1Cc2ccccc2N1C(=O)CO/N=C/c1ccc(OC(F)F)cc1 (stereo not drawn)	none
Cc1ccccc1N(CC(=O)NC1CCCC1)C(=O)C1(C)CC(=O)N=C2C=CC=CN21 (stereo not drawn)	MEKK3 PB1 HTS 46[inhibitor] | MEKK2wt confirm inactive | MEKK2mut confirm inactive | MEKK3 confirm inactive
Cc1ccc(C(=O)CN(C(=O)c2ccc(Cl)c(Cl)c2)N2C(=O)C3C4C=CC(C4)C3C2=O)cc1 (stereo not drawn)	MEKK3 PB1 HTS 82[inhibitor] | MEKK2wt confirm inactive | MEKK2mut confirm inactive | MEKK3 confirm inactive
CCOC(=O)Nc1nnc(-c2ccc(OC)c(OC)c2)s1	none
O=C(CSc1cccc[n+]1[O-])Nc1ccc2c(c1)OCO2	MEKK3 PB1 HTS 71[inhibitor] | MEKK2wt confirm inactive | MEKK2mut confirm inactive | MEKK3 confirm inactive
CCOc1ccccc1CN1CCN(C2CCN(c3ccccc3F)CC2)CC1CCO (stereo not drawn)	MEKK3 PB1 HTS 75[inhibitor] | MEKK2wt confirm inactive | MEKK2mut confirm inactive | MEKK3 confirm inactive
O=S(=O)(Nc1ccc(Cl)cc1)c1ccc(N2CCOCC2)c(NC(=S)NC2CC2)c1	none
O=C(CN1CCN(c2ccccc2Cl)CC1)NC1CCCc2ccccc21 (stereo not drawn)	MEKK3 PB1 HTS 129 | MEKK2wt confirm inactive | MEKK2mut confirm inactive | MEKK3 confirm inactive
CCOC(=O)c1ccc(N2CCN(c3ccccc3F)CC2)c(NC(=O)Nc2ccccc2)c1	MEKK2wt PB1 HTS 30[inhibitor] | MEKK2wt confirm inactive | MEKK2mut confirm inactive | MEKK3 confirm inactive
Cc1ccc(-n2nnnc2SCc2nnc(-c3ccccc3Br)o2)c(C)c1	none
Cc1cc(C)c[n+](-c2nc3ccccc3nc2[N-]S(=O)(=O)c2ccc(Cl)cc2)c1	MEKK3 PB1 HTS 137 | MEKK2wt confirm inactive | MEKK2mut confirm inactive | MEKK3 confirm inactive
CN1CCN(C(=O)c2cnn(-c3ccccc3)c2NC(=O)c2ccccc2Br)CC1	SUMO Mot1 rescue 331.4
Nn1c(SCC(=O)Nc2ccccc2C(F)(F)F)nncc1=O	none
O=C(NC1CCCCC1)C1CCCN(S(=O)(=O)c2cccc3cccnc23)C1 (stereo not drawn)	MEKK3 PB1 HTS 129 | MEKK2wt confirm inactive | MEKK2mut confirm inactive | MEKK3 confirm inactive
CC1CCCCN1C(=O)CSc1nc2ccccc2[nH]1 (stereo not drawn)	MEKK3 PB1 HTS 143 | MEKK2wt confirm inactive | MEKK2mut confirm inactive | MEKK3 confirm inactive
O=C(O)CSc1ccnc2cc(Cl)ccc12	none
O=C(COC(=O)c1ccc([N+](=O)[O-])o1)Nc1ccc(Br)cc1F	SUMO Mot1 rescue 336.7 (no result: MEKK2mut PB1 HTS, CHT block, CHT PAM, MEKK3 PB1 HTS, MEKK2wt PB1 HTS)
Cc1cc2cc(CNC(=O)c3cccc([N+](=O)[O-])c3)ccc2n1C	MEKK3 PB1 HTS 72[inhibitor] | MEKK2wt confirm inactive | MEKK2mut confirm inactive | MEKK3 confirm inactive
Cc1cc2oc(=O)cc(CSc3nnc(C)n3N)c2cc1C(C)C	none
C/C(=N\OCC(=O)N/N=C/c1ccc(C)cc1O)c1cccs1	MEKK3 PB1 HTS 124 | MEKK2wt confirm inactive | MEKK2mut confirm inactive | MEKK3 confirm inactive
Cc1oc(-c2ccccc2Cl)nc1Cn1cccc1C1=NC(c2ccccc2)CO1 (stereo not drawn)	MEKK3 PB1 HTS 19[inhibitor], MEKK2wt PB1 HTS 29[inhibitor] | MEKK2wt confirm inactive | MEKK2mut confirm inactive | MEKK3 confirm inactive
COc1cc2cc(CN(Cc3cccnc3)C(=O)Nc3ccccc3F)c(=O)[nH]c2cc1OC	none
Oc1c(Br)cc(Br)cc1/C=N/c1nccs1	none (no result: MEKK2mut PB1 HTS, CHT block, CHT PAM, MEKK3 PB1 HTS, MEKK2wt PB1 HTS)
C/C(=N/NC(=O)c1sc(NS(=O)(=O)c2ccccc2)nc1C)c1ccccc1	none
COC(=O)C(CC(C)C)NC(=O)c1cccs1 (stereo not drawn)	MEKK3 PB1 HTS 129 | MEKK2wt confirm inactive | MEKK2mut confirm inactive | MEKK3 confirm inactive
CCCCCN(C(=O)CCC(=O)OC(C)C(=O)c1ccc(Cl)cc1)c1c(N)n(CCCC)c(=O)[nH]c1=O (stereo not drawn)	none (no result: MEKK2mut PB1 HTS, MEKK3 PB1 HTS, MEKK2wt PB1 HTS)
